Here are results for 27 molecules from PubChem BioAssay (NCATS).

Test [1] can be described thus: qHTS for activators of dead-cell proteases activity screened against the NCATS CANVASS Library (AID 1347392).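 Further: luminescence from protease leaking out of membrane-damaged cells cleaving impermeant substrate; rising signal means more cytotoxicity.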 The method in brief:
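HepG2 cells (2000/well) attached 18 h at 37C, then exposed 5 h to compounds (11-point qHTS). Dead-cell protease activity read as luminescence from cell-impermeant AAF-aminoluciferin substrate after 15 min at room temperature.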
(qHTS replaces the single test concentration by a dilution series.)

Test [2] is described as follows: qHTS for inhibitors of ER calcium dysfunction: SERCaMP assay screened against the NCATS CANVASS Library (AID 1347393).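 Further: series mostly up to about 77 µM; lower secreted reporter signal means inhibitor of ER calcium depletion; nearly all actives have a fitted effect of over 40% in size.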 The text has this:
Natural products and their derivatives continue to be wellsprings of nascent therapeutic potential. However, many laboratories have limited resources for biological evaluation, leaving their previously isolated or synthesized compounds largely or completely untested. To address this issue, the Canvass library of natural products was assembled (https://tripod.nih.gov/canvass), in collaboration with academic and industry researchers, for quantitative high-throughput screening (qHTS) across a diverse set of cell-based and biochemical assays. The pure (>85% purity by liquid chromatography/mass spectrometry [LC/MS]) Canvass library of 346 natural products were submitted by 45 academic laboratories and companies around the world. We collected pure natural products to circumvent deconvolution and structure elucidation due to time and resource limitations. The library was formatted into 1536-well plates and evaluated in 50 qHTS (in an 11-pnt concentration series) bioassays with broad scope of disease-relevant mechanisms. The resulting data set from 50 different assays was then systematically analyzed to identify overall trends and specific natural products with interesting biological activities. […]
SERCaMP assay protocol: 1. […] Luminescence signal was obtained via the ViewLux plate reader (Perkin Elmer) using the clear emission filter and 1x binning, 5 seconds exposure settings.

A short description of test [3]: Vero-766 cells viability qHTS against the NCATS CANVASS Library: Counterscreen for Zika virus inhibition assay (AID 1347394). Further: series mostly up to about 46 µM; nearly all actives have a fitted effect of over 60% in size. In outline: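 CellTiter-Glo luminescence, lower signal indicating cytotoxicity. Vero 766 cells without Zika virus, 1000 cells/well, plated overnight, then treated 72 h at 37C across an 11-point series.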
The nature of test [4]: qHTS for inhibitors of Wild type Zika virus screened against the NCATS CANVASS Library (AID 1347396).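 Further: ATP luminescence of surviving cells so rescue from viral cell killing; series mostly up to about 46 µM.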 The method in brief:
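Vero 766 (African green monkey) cells, 1000 per well, attached overnight, then compounds were added in an 11-point series before wild-type Zika virus infection. After 72 h at 37C, cell viability was read as CellTiter Glo luminescence.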

Test [5] is described as follows: Viability qHTS for inhibitors of the SERCaMP assay screened against the NCATS CANVASS Library (AID 1347400). Further: series mostly up to about 92 µM; nearly all actives have a fitted effect of over 70% in size. The method in brief:
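SH-SY5Y-GLuc SERCaMP MJH297-derived cells, 1000/well, plated 4 h, then exposed to compounds in an 11-point qHTS series for 48 h at 37C. Viability read as CellTiter-Glo luminescence.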

Test [6] can be described thus: Redox Reaction Profiling qHTS: Assay Interference Panel against the NCATS CANVASS Library (AID 1347401). In outline: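 Resazurin (5 uM) conversion to resorufin measured with 200 uM DTT in 50 mM HEPES pH 7.3, 50 mM NaCl. Compounds tested in 11-point qHTS series. Fluorescence (ex 525/em 598 nm) read before and after 15 min dark incubation.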
Test [7] can be described thus: qHTS to identify inhibitors of the type 1 interferon - major histocompatibility complex class I in skeletal muscle: primary screen against the NCATS LOPAC collection (AID 1347405).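 Further: lytic HiBiT luminescence reporting HLA-B protein level.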 The method in brief:
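CRISPR-engineered immortalized human myoblasts (C25cl48) with HiBiT fused to endogenous HLA-B*08:01, stimulated with 4 ng/ml IFN-beta. LOPAC compounds tested as a 7-point 1:4.3 titration (top 46 uM final), 24 h at 37 C; lytic HiBiT luminescence read.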

The nature of test [8]: qHTS for inhibitors of adenylyl cyclases using a fission yeast platform: a pilot screen against the NCATS LOPAC library (AID 1347410). In outline: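 Read-out: fbp1-GFP fluorescence by laser scanning cytometry (488 nm laser), a gain of signal when AC/cAMP-PKA signalling is inhibited. Strain CHP2027 expressing AC9, GNAS and PDE4D2; compounds at up to 57 µM; 18 h, 30C.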
Test [9] in a line: Validation qHTS assay for inhibitors of Activation Induced Cytidine Deaminase (AID): UDG Counterscreen signal (AID 1347427). The method in brief: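 Counterscreen read of UDG activity (2 U/mL, 4/3x) in the FRET deamination format with AID (1 uM, 4/3x), DJC20/DJC23 substrates (250 nM, 4x), 4 h at room temperature. NaOH stop, fluorescence at 560 ex/665 em.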

Records with an inconclusive call do not appear. A call without a number means that no potency is given here. Activity calls are given as the source filed them. The call rests on the fitted dose curve; in most records, active means well fitted curve in the direction sought with a large enough effect; inconclusive means small, poorly fitted or top-dose-only effect, or another doubt; inactive means no such curve, though single readings can be large; an effect the other way counts as inactive or inconclusive.

Regarding `O=C(O)Cc1c[nH]c2ccc(O)cc12`, the molecule was called inactive in test [1], in test [2], in test [3], in test [4], in test [5] and in test [6]. In addition, the molecule was classed as inactive in [8]. Besides, in test [7], the Potency entry was “inactive”.
On to `c1ccc2nc(C3=NCCN3)ccc2c1`, for which the Potency result in test [7] was “inactive”. In addition, the molecule was called inactive in [8].
`O=C(O)C1CCCNC1` (stereo unspecified): in test [7], the Potency result was “inactive”. The result in [8] was inactive.
On to `Nc1ccc(-c2ccc3ccccc3n2)cc1`, for which the Potency entry in [7] is “inactive”. For the same molecule, in [8], the molecule was called inactive.
Turning to `Cn1ccnc1`, the Potency result in test [7] was “inactive”.
Take `C=C1C[C@@]23CC[C@H]4[C@@](C)(CCC[C@@]4(C)C(=O)O)[C@@H]2CC[C@]1(O)C3`: in test [7], the Potency entry is “inactive”. In addition, the molecule was classed as inactive in test [8].
On to `CSC(N)=NCCC[C@H](N)C(=O)O`, for which, in test [7], the Potency entry is “inactive”. In addition, in test [8], the call was inactive.
Turning to `Cc1nc(N=Nc2ccc(C(=O)O)cc2)c(COP(=O)(O)O)c(C=O)c1O`, the Potency result in test [7] was “inactive”. Also, the outcome in test [8] was inactive.
As to `Nc1ccc(-c2nc3ccc(-c4nc5ccc(N)cc5[nH]4)cc3[nH]2)cc1`, the Potency result in test [7] is “inactive”. The molecule was classed as inactive in test [8].
With `CC(N)(C(=O)O)c1ccc(C(=O)O)cc1` (stereo unspecified), in test [7], the Potency entry is “inactive”. In addition, the result in [8] was inactive.
For `O=C(O)/C=C/c1ccc(O)c(O)c1`, the Potency entry in [7] and in test [9] was “inactive” in each case. For the same molecule, in test [8], the molecule was called inactive.
For the molecule `O=c1cc(O)cc(/C=C/c2ccc(O)c(O)c2)o1`, in [7], the Potency entry is “inactive”.
With `NC(N)=NC(N)=Nc1cccc(Cl)c1`, the Potency result in test [7] was “inactive”. Besides, the result in [8] was inactive.
Regarding `O=C(O)CCC(=O)N1CCCC1C(=O)O` (stereo unspecified), the Potency entry in test [7] and in [9] was “inactive” in each case. Besides, in test [8], the call was inactive.
For the molecule `O=c1onc2cnc3ccccc3n12`, the Potency result in [7] and in test [9] was “inactive” in each case. For the same molecule, in test [8], the outcome was inactive.
For the molecule `NCCCCN`, the Potency result in test [7] is “inactive”. Moreover, the molecule was called inactive in test [8].
In the case of `CCCCC[C@H](CC(=O)NO)C(=O)N[C@H](C(=O)N1CCC[C@H]1CO)C(C)C`, the Potency entry in test [7] and in test [9] was “inactive” each time. For the same molecule, the molecule was called inactive in test [8].
As for `CO/N=C(\C(=O)N[C@@H]1C(=O)N2C(C(=O)O)=C(CSc3nc(=O)c(O)nn3C)CSC12)c1csc(N)n1` (stereo partly specified), the Potency result in test [7] was “inactive”. In addition, in [8], the outcome was inactive.
Turning to `O[Si](CCCN1CCCCC1)(c1ccc(F)cc1)C1CCCCC1` (stereo unspecified), the Potency result in test [7] is “inactive”. The molecule was classed as inactive in test [8].
`Cc1cccc(C2CN(C)CCc3c2cc(O)c(O)c3Cl)c1` (stereo unspecified): the Potency result in test [7] was “inactive”. Besides, the molecule was called inactive in test [8].
On to `OC[C@H]1O[C@H](n2cnc3c(N[C@H]4CCC[C@@H]4O)ncnc32)[C@H](O)[C@@H]1O`, for which the Potency entry in test [7] is “inactive”. Also, the molecule was classed as inactive in [8].
For `CC(O)C(O)[C@H]1CNc2nc(N)[nH]c(=O)c2N1` (stereo partly specified), the Potency entry in test [7] is “inactive”. The molecule was called inactive in test [8].
As to `O=c1[nH]c(=O)c2nc3ccccc3nc2[nH]1`, the Potency result in test [7] was “inactive”. Moreover, the outcome in test [8] was inactive.
Regarding `CC(=O)NCCc1c[nH]c2ccc(O)cc12`, the outcome in test [1], in [3], in [4], in test [5] and in [8] was inactive. Besides, the Potency entry in test [7] and in test [9] was “inactive” each time.
With `Cn1c(=O)c2c(nc(/C=C/c3cccc(Cl)c3)n2C)n(C)c1=O`, the Potency entry in test [7] is “inactive”. Besides, the result in [8] was inactive.
On to `CC(=O)[C@H]1CCC2C3CC=C4C[C@@H](OS(=O)(=O)O)CC[C@]4(C)C3CC[C@@]21C` (stereo partly specified), for which the Potency entry in test [7] was “inactive”.
Take `N[C@H](C(=O)O)[C@H](O)C(=O)O`: the Potency entry in [7] is “inactive”. In test [8], the result was inactive.
